Assay results taken from PubChem BioAssay AID1851 (National Center for Advancing Translational Sciences (NCATS), 2009).
“And” between values parts separate entries of the source, which are not always exact repeats. Equal values may be shown once. The whole screen tested about 16,000 compounds, of which about 5,100 (32%) were called active. About 25% were inconclusive and are not listed. This is one part of the list. Unmarked numbers belong to inactive results. Calls come from the whole dose curve; as a rule, active = well fitted curve in the direction sought with a large enough effect; inconclusive = small, poorly fitted or top-dose-only effect, or effect the other way; inactive = no such curve, though single readings can be large or run the other way.

What follows are compounds tested against Cytochrome P450 3A4 (Homo sapiens) (UniProt P08684) (assay: Cytochrome panel assay with activity outcomes). Details: recombinant CYP, pro-luciferin dealkylation, luminescence, p450-cyp3a4; series mostly up to 57.1 µM.
Cytochrome P450 3A4 (Homo sapiens), sequence (P08684 whole entry, looked up): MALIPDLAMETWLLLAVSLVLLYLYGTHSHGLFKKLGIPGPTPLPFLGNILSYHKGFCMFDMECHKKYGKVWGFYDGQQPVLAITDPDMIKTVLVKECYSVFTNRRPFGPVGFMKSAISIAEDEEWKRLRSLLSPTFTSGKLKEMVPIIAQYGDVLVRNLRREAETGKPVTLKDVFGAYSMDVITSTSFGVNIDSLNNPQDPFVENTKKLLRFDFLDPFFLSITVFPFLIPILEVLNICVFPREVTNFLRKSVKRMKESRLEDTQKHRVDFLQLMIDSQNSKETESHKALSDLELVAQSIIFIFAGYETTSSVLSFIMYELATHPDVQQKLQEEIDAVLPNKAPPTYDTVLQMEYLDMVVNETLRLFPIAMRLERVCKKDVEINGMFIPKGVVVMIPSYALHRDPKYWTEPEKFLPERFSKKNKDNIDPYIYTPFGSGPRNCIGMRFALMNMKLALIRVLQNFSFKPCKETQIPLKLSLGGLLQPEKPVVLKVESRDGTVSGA
% is set by controls: 0 for no effect and ±100 for the full control effect.

SMILES | AC50 | activity, negative = inhibition
CCOC(=O)c1c(-c2ccccc2)csc1NC(=O)c1cccc(N2C(=O)CCC2=O)c1 | inactive | –
CC[C@@H](CS(=O)(=O)O)[N+](=O)[O-] | – | -18% [at 11.4 µM]
CN(Cc1ccccc1)c1nc(-c2ccc([N+](=O)[O-])cc2)nc2ccccc12 | 1.12 µM (active) | –
COc1ccccc1-c1ccc2ncnc(Nc3ccccc3)c2c1 | 12.6 µM (active) | –
FC(F)(F)c1nc2ccccc2nc1N/N=C/c1ccc(Cl)cc1 | 25.1 µM (active) | –
COCC(=O)N1CCC2(CC1)CN(C(=O)Nc1cccc(C#N)c1)C2 | inactive | –
Cc1ccccc1N1CCN(S(=O)(=O)C[C@@]23CC[C@H](C[C@H]2NC(=O)[C@@H](N)CCS(C)(=O)=O)C3(C)C)CC1 | 3.16 µM (active) | –
COC(=O)Cn1nc(-c2ccccc2)n(-c2ccccc2)c1=S | inactive | –
Cc1cc(Cc2c(C)c(C)c(Cc3cc(C)cc(C(C)(C)C)c3O)c(C)c2C)c(O)c(C(C)(C)C)c1 | – | 0.196% [at 11.4 µM]
CN1CCc2[nH]nc(-c3n[nH]c4c3CN(C)CC4)c2C1 | – | -6.16% [at 11.4 µM]
CC(C)(N)C(=O)N[C@@H]1C(=O)N2[C@@H]1SC(C)(C)[C@H]2C(=O)O | – | -5.57% [at 11.4 µM]
COc1ccccc1NC(=O)c1ccc(-n2cccn2)nc1 | inactive | –
Cc1ccc(C)c(CN2C(=O)C3CCCN3c3ccc(S(=O)(=O)N4CCOCC4)cc32)c1 (centres undefined) | 11.2 µM (active) | –
CN(C)c1ncc2nc(-c3ccccc3)c(=O)n(C)c2n1 | inactive | –
Cc1nc(S(=O)(=O)N2CCOCC2)c(C#N)c(C)c1Cl | inactive | –
COC(=O)CSc1ncc(OC)c(OC)n1 | inactive | –
C#CCSc1nncn1C(=O)/C=C/c1ccccc1 | – | -0.406% [at 2.29 µM]
COc1ccc(-c2nc3cnc(Nc4ccccc4)nc3n(CCC#N)c2=O)cc1 | inactive | –
O=C(NCCNS(=O)(=O)c1ccccc1Cl)c1cc(OCC(F)(F)F)ccc1OCC(F)(F)F | 25.1 µM (active) | –
Nc1ccc(-c2nc3c(Cl)c(N)ccc3[nH]2)cc1 | 1 µM (active) | –
O=C1c2ccccc2C(=O)N1C[C@]1(C(=O)O)NCCS1(=O)=O | – | 8.42% [at 11.4 µM]
O=C(CSc1nc2ccccc2c(=O)n1NC(=O)c1ccccc1)c1ccc(Cl)cc1 | 14.1 µM (active) | –
CCC/C=C(\CCC)C(NS(=O)(=O)c1cccs1)c1ccc(C(=O)OC)cc1 (centres undefined) | 3.16 µM (active) | –
CCc1ccc2[nH]c(O)c(N=Nc3nc(-c4ccccc4)cs3)c2c1 | – | -16.3% [at 2.29 µM]

SMILES | AC50 | activity, negative = inhibition
CCC(C)NCc1ccc(C(=O)OC)o1 (centres undefined) | inactive | –
O=C1c2ccc3c4c(ccc(c24)C(=O)N1c1ccc2ccccc2c1)CC3 | inactive | –
O=[N+]([O-])c1ccc2c(c1)S(=O)c1ccccc1-2 (centres undefined) | – | -11.3% [at 11.4 µM]
CN1CCc2c(cc(O)c(O)c2Cl)[C@H](c2cccc(Cl)c2)C1 | inactive | –
CCOc1ccc(-c2cc(CCCC(=O)Nc3cc(OC)ccc3OC)no2)cc1 | 3.55 µM (active) | –
COCCn1c(=S)[nH]c2cc(C(=O)NC(C)C)ccc2c1=O | inactive | –
COc1cc(CNCCc2c[nH]c3ccccc23)ccc1OCc1ccccc1F | 7.08 µM (active) | –
Cn1c(N)nc2c(nc(OCc3ccccc3)n2[C@@H]2O[C@H](CO)[C@@H](O)[C@@H]2O)c1=O | – | -4.84% [at 11.4 µM]
CC(C)CC(=O)N[C@H](C(=O)N[C@H](C(=O)N[C@@H](CC(C)C)[C@H](O)CC(=O)N[C@@H](C)C(=O)N[C@@H](CC(C)C)[C@H](O)CC(=O)O)C(C)C)C(C)C | inactive | –
CC(=O)O[C@]12CC[N@+]3(C)CCCC[C@@H]3[C-]1Nc1ccccc12 | – | 0.352% [at 11.4 µM]
Cc1c(NC(C)C)c(=O)n(-c2ccccc2)n1C | – | -9.46% [at 25.6 µM]
Cc1cccc(OCCCCCn2ccnc2)c1 | 0.562 µM (active) | –
CCc1ccccc1NC(=O)C1C(c2ccccc2)C1(Cl)Cl (centres undefined) | 15.8 µM (active) | –
CC(=O)N1CCC2(CC1)CCN(c1ccccn1)CC2 | inactive | –
O=C(NC1CCCCC1)C(c1ccccc1)N1CCOCC1 (centres undefined) | 11.2 µM (active) | –
O=C(Cn1cnc2c(oc3ccccc32)c1=O)NCc1ccco1 | inactive | –
COc1ccc(Oc2c(Cl)cnn(-c3ccccc3)c2=O)cc1 | 14.1 µM (active) | –
O=C(O)c1cccc(CN2CCCCC2)c1 | – | -0.758% [at 11.4 µM]
CC(=O)c1cnc2c(C(=O)O)cnn2c1C | inactive | –
COCCNC(=O)c1ccc2c(c1)nc(C)n2-c1cc(OC)c(OC)c(OC)c1 | inactive | –
CCNC(=S)NNC(=O)c1cc(C2CC2)nc2ccccc12 | – | -10.5% [at 2.29 µM]
COc1ccc(-n2c(=O)c(-c3cccc(Cl)c3)nc3cncnc32)cc1 | 12.6 µM (active) | –
O=C(O)[C@@H]1[C@@H](C(=O)Nc2ccccc2)[C@@H]2C=C[C@@H]1O2 | – | -5.39% [at 11.4 µM]
COc1cccc(Cn2c(=O)c(CCc3ccccc3)nc3cnc(OC)nc32)c1 | 2.51 µM (active) | –

SMILES | AC50 | activity, negative = inhibition
CN(CCc1ccc(Cl)c(Cl)c1)CCN1CCCCCC1 | 10 µM (active) | –
CCOC(=O)CN1N=C(/C=C/c2ccc(C)cc2)CCC1=O | inactive | –
COc1cc(C)cc2c(-c3c(O)cc(O)c4c3C[C@H](C)N[C@@H]4C)cc(-c3cc(-c4c(O)cc(O)c5c4C[C@H](C)N[C@@H]5C)c4cc(C)cc(OC)c4c3O)c(O)c12 | – | -3.16% [at 11.4 µM]
Cc1cc(C)n(-c2nc3ccccc3c(=O)n2OCc2ccc(Cl)cc2)n1 | 14.1 µM (active) | –
FC(F)Sc1ccc(N=C2NN=C(c3ccc4c(c3)OCCO4)CS2)cc1 | 12.6 µM (active) | –
COc1ccc(OC)c(NC(=O)c2c3c(nc4ccccc24)CCC3)c1 | 7.08 µM (active) | –
O=C(O)C[C@H](Cc1ccc2c(c1)OCO2)C(=O)O | – | -6.76% [at 11.4 µM]
O=S(=O)(O)[C@@H](CO)c1ccccc1 (tested in a mixture with another compound) | – | -1.16% [at 11.4 µM]
CCCC(=O)Nc1ccc2nc(SCC(=O)Nc3ccc(N4CCOCC4)c(Cl)c3)sc2c1 | 1.41 µM (active) | –
COc1ccccc1-c1nccc(NCc2cccc(C)c2)n1 | 6.31 µM (active) | –
COc1ccc(N(C(=O)Cn2nnc3ccccc32)C2(C(=O)NC3CCCC3)CCCCC2)cc1 | 2 µM (active) | –
CC(=O)N(C[C@@H](C)C(=O)O)c1c(I)cc(I)c(N)c1I | inactive | –
O=C1C[C@@H](O)[C@@H](O)[C@H]2[C@@H]3C(=O)N(c4cccc(Oc5ccccc5)c4)C(=O)[C@@H]3CC[C@H]12 | – | -19.7% [at 11.4 µM] and -7.2% [at 11.4 µM]
CCCCSc1nnc(-c2ccc(C)cc2)n1C | inactive | –
O=c1cc(CO)oc(CN2CCCC2)c1O | inactive | –
O=C(NNC(=S)Nc1ccccc1)c1ccco1 | inactive | –
COc1cccc(Cn2c(=O)c(CCc3ccccc3)nc3cncnc32)c1 | 2.51 µM (active) | –
Cn1c(=O)cc(OCC(=O)NCc2cccnc2)c2ccccc21 | 12.6 µM (active) | –
O=C(Cc1ccccc1)N/N=C/c1ccccc1OCc1ccc(Cl)cc1 | 15.8 µM (active) | –
CCN(CC)CCNC(=O)c1ccc(Cl)c(S(=O)(=O)Nc2ccccc2OC)c1 | 14.1 µM (active) | –
O=C1[C@H]2[C@H]3[C@H](O)[C@H](O)C/C(=N/OC[C@@H](O)COCc4ccco4)[C@@H]3CC[C@@H]2C(=O)N1Cc1ccccc1 | 3.16 µM (active) | –
COc1cccc(Cn2c(=O)c(-c3ccccc3)nc3cnc(N(C)C)nc32)c1 | 6.31 µM (active) | –
Cc1cccc(CNc2cc(-c3cccc(C#N)c3)ncn2)c1 | 7.94 µM (active) | –
COc1cccc([C@H](O)Cn2cc(-c3ccc(CON=C(C)C)cc3)nn2)c1 | – | -19.8% [at 11.4 µM]

SMILES | AC50 | activity, negative = inhibition
O=C(Nc1cccc(F)c1)N1CC[C@@]2(CCCN(C(=O)c3cc(C(F)(F)F)cc(C(F)(F)F)c3)C2)C1 | 15.8 µM (active) | –
COc1ccccc1OCCn1cc(C(=O)c2ccco2)c2ccccc21 | 3.98 µM (active) | –
Nc1nc2c(nc(Br)n2[C@@H]2O[C@H]3COP(=O)(O)O[C@@H]3[C@H]2O)c(=O)[nH]1 | inactive | –
CN(C)c1ccc(-c2ccc3ncnc(-n4ccnc4)c3c2)cc1 | 1 µM (active) | –
CCOC(=O)c1cc(NC(=O)c2ccc(OC)cc2)c(=O)oc1-c1ccccc1 | inactive | –
O=c1[nH]c2cc3c(cc2cc1CN(CCCO)Cc1nnnn1Cc1ccc(F)cc1)OCO3 | 3.16 µM (active) | –
COCCn1c(=O)c(-c2cc(F)cc(F)c2)nc2cnc(Oc3cccc(Cl)c3)nc21 | 10 µM (active) | –
CC1=NN(c2ccccc2)C(=O)[C@@H]1N=Nc1ccc(S(N)(=O)=O)cc1 | – | -5.5% [at 11.4 µM]
CCC(NC(=O)C1(C)CC1(Br)Br)c1ccc(C)cc1 (centres undefined) | 3.98 µM (active) | –
O=C(NCCCN1CCOCC1)c1cc(C(=O)C2CC2)c[nH]1 | inactive | –
COc1ccccc1CNc1ncncc1-c1ccccc1Cl | 0.2 µM (active) | –
O=C(O)c1cc2c(o1)CCC/C2=N\O | inactive | –
Cc1cc(C(=O)C(=O)NC(C)C)c(C)n1-c1ccc([N+](=O)[O-])cc1 | inactive | –
O=C(NNC(=O)c1sc2ccccc2c1Cl)Nc1ccc(Cl)cc1 | 12.6 µM (active) | –
Cc1noc(C)c1-c1nc(Nc2ccc(F)cc2)c2ccccc2n1 | inactive | –
CS(=O)(=O)c1ccc(/C=N\NC(N)=S)cc1 | – | -4.4% [at 11.4 µM]
Nc1ncnc2c1ncn2[C@@H]1CCCO1 | inactive | –
CCCOc1ccc(C(=O)CCNc2ccc(C)c(Cl)c2)cc1 | – | 12.4% [at 2.29 µM]
CCC1CCCCN1CCn1c(=S)[nH]c2cc(OC)c(OC)cc2c1=O (centres undefined) | 14.1 µM (active) | –
Cn1cccc1C(=O)N1CCC[C@@]2(CCN(c3cccc(-c4ccccc4)c3)C2)C1 | 7.94 µM (active) | –
COc1ccccc1NC(=O)CCN1C(=O)C2CC=C(Cl)CC2C1=O (centres undefined) | 14.1 µM (active) | –
Cc1cc(C)c(S(=O)(=O)n2ccc(-c3ccc(OCCN(C)c4ccccn4)cc3)n2)c(C)c1 | 2.24 µM (active) | –
